Experimental data taken from the supplement of paper PMC6555819.

Tests used:
Assay in all cases: PBM binding z-score (relative to random genomic background probes); higher = stronger binding; sequences stand for … in GC…GCGATTGACAGCGTAGAATGAAGG
[1] = tested on: RARb homodimer (NR concentration 270 nM)
Outline: (§1)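 Regression normalization was applied to scanned fluorescence from custom Agilent 4×180K protein-binding microarrays. Before scanning, arrays were incubated 1 h with ligand-free nuclear receptor dimers, and binding was detected with antibodies against each partner (one per run). Binding z-scores use the random background probes as reference.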

[2] = tested on: RARg:RXRa (NR concentration 270 nM, RXRa partner concentration 90 nM)
Outline: as §1

[3] = tested on: RARg homodimer (NR concentration 270 nM)
Outline: as §1

[4] = tested on: RXRa DBDmut IVT, anti-RXR (DBD mutation: RXRa K156A/R161A, NR concentration 90 nM)
Outline: as §1

[5] = tested on: RXRa homodimer (NR concentration 180 nM)
Outline: as §1

[6] = tested on: THRa:RXRa (NR concentration 90 nM, RXRa partner concentration 90 nM)
Outline: as §1

[7] = tested on: THRa homodimer (NR concentration 90 nM)
Outline: as §1

[8] = tested on: VDR homodimer (NR concentration 270 nM)
Outline: as §1

Sequence: CAAACTAGGTCACCGGAACGTCAAAGTCCGCATG
- PBM binding z-score [1]: 3.74
- PBM binding z-score [2]: 4.82
- PBM binding z-score [3]: 5.62
- PBM binding z-score [4]: 1.46
- PBM binding z-score [5]: 3.86
- PBM binding z-score [6]: 3.55
- PBM binding z-score [7]: 1.88
- PBM binding z-score [8]: 1.08

Sequence: AGAATGAGGTTAAGATCGGGGAAACAGAATACAT
- PBM binding z-score [1]: 0.944
- PBM binding z-score [2]: 2.19
- PBM binding z-score [3]: 1.53
- PBM binding z-score [4]: 1.28
- PBM binding z-score [5]: 2.25
- PBM binding z-score [6]: 2.54
- PBM binding z-score [7]: 0.927
- PBM binding z-score [8]: 0.542

Sequence: AGAACGGGGGCAATGAGTTGATAGCACGGGTGGC
- PBM binding z-score [1]: 1.83
- PBM binding z-score [2]: 2.87
- PBM binding z-score [3]: 2.43
- PBM binding z-score [4]: 3.17
- PBM binding z-score [5]: 2.3
- PBM binding z-score [6]: 2.45
- PBM binding z-score [7]: 1.33
- PBM binding z-score [8]: 5.08

Sequence: TCTTGTAGATCAGCAGGTTAAGAAAGCTGGCCAA
- PBM binding z-score [1]: -0.155
- PBM binding z-score [2]: -0.199
- PBM binding z-score [3]: -0.355
- PBM binding z-score [4]: 0.476
- PBM binding z-score [5]: 0.261
- PBM binding z-score [6]: -0.0256
- PBM binding z-score [7]: -0.621
- PBM binding z-score [8]: -0.371

Sequence: CCTATGAGTTGACCATAAGGGCAACCGAAGCTCG
- PBM binding z-score [1]: 1.98
- PBM binding z-score [2]: 2.18
- PBM binding z-score [3]: 1.09
- PBM binding z-score [4]: 0.755
- PBM binding z-score [5]: 0.985
- PBM binding z-score [6]: 2.49
- PBM binding z-score [7]: 1.04
- PBM binding z-score [8]: 0.847

Sequence: CCTACTGGGCCATTCAGAGGTCATTGCTCATATG
- PBM binding z-score [1]: 3.78
- PBM binding z-score [2]: 4.44
- PBM binding z-score [3]: 3.16
- PBM binding z-score [4]: 0.998
- PBM binding z-score [5]: 3.47
- PBM binding z-score [6]: 3.03
- PBM binding z-score [7]: 1.28
- PBM binding z-score [8]: 3.65

Sequence: AGTCAAAGTTCACTAGGTAACGTAAGATTCAGCT
- PBM binding z-score [1]: 3.81
- PBM binding z-score [2]: 4.81
- PBM binding z-score [3]: 5.08
- PBM binding z-score [4]: 4.23
- PBM binding z-score [5]: 3.76
- PBM binding z-score [6]: 2.22
- PBM binding z-score [7]: 0.232
- PBM binding z-score [8]: 3.29

Sequence: ATACCAAGGTGATCGTGAGGTCCTTGATACTAAC
- PBM binding z-score [1]: 0.337
- PBM binding z-score [2]: 0.376
- PBM binding z-score [3]: 0.386
- PBM binding z-score [4]: 0.0286
- PBM binding z-score [5]: 0.487
- PBM binding z-score [6]: 1.94
- PBM binding z-score [7]: 0.903
- PBM binding z-score [8]: 0.291

Sequence: TGTCATAGTTCAAAGGTAACGTAAGTATCCACAC
- PBM binding z-score [1]: 2.51
- PBM binding z-score [2]: 4.15
- PBM binding z-score [3]: 3.54
- PBM binding z-score [4]: 2.09
- PBM binding z-score [5]: 5.18
- PBM binding z-score [6]: 2.6
- PBM binding z-score [7]: 0.118
- PBM binding z-score [8]: 1.23

Sequence: TCGGGTAGGTTAGGGGCATTCAGAATGGCGTCGA
- PBM binding z-score [1]: 1.88
- PBM binding z-score [2]: 1.07
- PBM binding z-score [3]: 1
- PBM binding z-score [4]: 0.943
- PBM binding z-score [5]: 1.02
- PBM binding z-score [6]: 2.44
- PBM binding z-score [7]: 1.61
- PBM binding z-score [8]: 1.79

Sequence: ATATGTAGGTTCGCTGGGGTCATTCAGACTAGGC
- PBM binding z-score [1]: 3.35
- PBM binding z-score [2]: 4.07
- PBM binding z-score [3]: 2.35
- PBM binding z-score [4]: 3.6
- PBM binding z-score [5]: 5.54
- PBM binding z-score [6]: 4.11
- PBM binding z-score [7]: 3.34
- PBM binding z-score [8]: 9.1

Sequence: TCATATAGGTAAACAGGTGAAAATCCGTAAGTTA
- PBM binding z-score [1]: 0.649
- PBM binding z-score [2]: 0.838
- PBM binding z-score [3]: 0.551
- PBM binding z-score [4]: 1.57
- PBM binding z-score [5]: 1.52
- PBM binding z-score [6]: 0.866
- PBM binding z-score [7]: 0.391
- PBM binding z-score [8]: 0.265

Sequence: ATCTCTAGGTAGAGATAGTTCAGTGAATGCAAAT
- PBM binding z-score [1]: 0.368
- PBM binding z-score [2]: 0.166
- PBM binding z-score [3]: 0.357
- PBM binding z-score [4]: -0.163
- PBM binding z-score [5]: 0.115
- PBM binding z-score [6]: 0.148
- PBM binding z-score [7]: -0.22
- PBM binding z-score [8]: 0.338

Sequence: ACAGACAGGTGATGAAGGCAACTCAGGCTATCAT
- PBM binding z-score [1]: -0.412
- PBM binding z-score [2]: 0.106
- PBM binding z-score [3]: 0.345
- PBM binding z-score [4]: -0.405
- PBM binding z-score [5]: 0.152
- PBM binding z-score [6]: 0.815
- PBM binding z-score [7]: -0.588
- PBM binding z-score [8]: -0.37

Sequence: TCTATTAGTTGAAAGGCAACCGACGAGTCCGTTT
- PBM binding z-score [1]: -0.227
- PBM binding z-score [2]: 0.248
- PBM binding z-score [3]: 0.111
- PBM binding z-score [4]: 1.66
- PBM binding z-score [5]: 0.759
- PBM binding z-score [6]: 0.0956
- PBM binding z-score [7]: 0.0862
- PBM binding z-score [8]: 1.08

Sequence: TCGAGTAGGATAGTCGGGGCATTCAGCCAACATA
- PBM binding z-score [1]: -0.402
- PBM binding z-score [2]: -0.475
- PBM binding z-score [3]: -0.579
- PBM binding z-score [4]: 0.18
- PBM binding z-score [5]: -0.289
- PBM binding z-score [6]: 0.0302
- PBM binding z-score [7]: -0.471
- PBM binding z-score [8]: -0.497

Sequence: CCTGCTAGGTCAATGGTAAGCTAAAGCAGCTCGC
- PBM binding z-score [1]: 2.43
- PBM binding z-score [2]: 3.52
- PBM binding z-score [3]: 3.82
- PBM binding z-score [4]: 1.66
- PBM binding z-score [5]: 1.96
- PBM binding z-score [6]: 2.03
- PBM binding z-score [7]: 0.52
- PBM binding z-score [8]: -0.274

Sequence: CTCGAAAGGTCGTGCTCAGGTGCGTATACCAAAC
- PBM binding z-score [1]: 2.4
- PBM binding z-score [2]: 4.1
- PBM binding z-score [3]: 3.38
- PBM binding z-score [4]: 2.27
- PBM binding z-score [5]: 4.39
- PBM binding z-score [6]: 2.69
- PBM binding z-score [7]: 0.271
- PBM binding z-score [8]: 1.45

Sequence: CCTGCTGGGCCATCAGGTCATTGATATCAACGTT
- PBM binding z-score [1]: 2.51
- PBM binding z-score [2]: 2.06
- PBM binding z-score [3]: 2.01
- PBM binding z-score [4]: 0.287
- PBM binding z-score [5]: 1.01
- PBM binding z-score [6]: 3.19
- PBM binding z-score [7]: 2.31
- PBM binding z-score [8]: 1.01

Sequence: TAGCCTGGGTCATTCAGGGGCCAGTATAGAAAGC
- PBM binding z-score [1]: 2.55
- PBM binding z-score [2]: 6.03
- PBM binding z-score [3]: 3.76
- PBM binding z-score [4]: 1.25
- PBM binding z-score [5]: 3.24
- PBM binding z-score [6]: 3.34
- PBM binding z-score [7]: -0.502
- PBM binding z-score [8]: 0.911

Sequence: CCTACTGGGCCATTCAGAGGTCGTTGATCATATG
- PBM binding z-score [1]: 1.58
- PBM binding z-score [2]: 1.55
- PBM binding z-score [3]: 0.872
- PBM binding z-score [4]: 0.268
- PBM binding z-score [5]: 1.05
- PBM binding z-score [6]: 1.28
- PBM binding z-score [7]: 0.339
- PBM binding z-score [8]: 2.12

Sequence: CGTCCAAGGTCAGCAGGTCAGTAAAAGCGACGTG
- PBM binding z-score [1]: 4.97
- PBM binding z-score [2]: 6.32
- PBM binding z-score [3]: 6.68
- PBM binding z-score [4]: 2.49
- PBM binding z-score [5]: 5.07
- PBM binding z-score [6]: 3.97
- PBM binding z-score [7]: 2.48
- PBM binding z-score [8]: 1.81

Sequence: CCTAGTTGATCAAGGTCACACACGCTATAGGTAC
- PBM binding z-score [1]: 4.44
- PBM binding z-score [2]: 4.24
- PBM binding z-score [3]: 4.06
- PBM binding z-score [4]: 2.8
- PBM binding z-score [5]: 4.2
- PBM binding z-score [6]: 4.25
- PBM binding z-score [7]: 4.11
- PBM binding z-score [8]: 4.32

Sequence: GCTATTAGTTGAAAGGGCAACCGGATGATTCTCG
- PBM binding z-score [1]: 2.11
- PBM binding z-score [2]: 1.41
- PBM binding z-score [3]: 1.33
- PBM binding z-score [4]: 0.824
- PBM binding z-score [5]: 1.22
- PBM binding z-score [6]: 0.688
- PBM binding z-score [7]: -0.119
- PBM binding z-score [8]: 0.228

Sequence: CCTACTGGGCCAAACGTCATTGATTCCAATGCTC
- PBM binding z-score [1]: -0.184
- PBM binding z-score [2]: -0.00983
- PBM binding z-score [3]: -0.146
- PBM binding z-score [4]: 0.278
- PBM binding z-score [5]: 0.000676
- PBM binding z-score [6]: -0.343
- PBM binding z-score [7]: -0.264
- PBM binding z-score [8]: -0.254

Sequence: TCTATTTGTTGAAGGGCAACCGACGAGTCCGTTT
- PBM binding z-score [1]: 1.57
- PBM binding z-score [2]: 0.705
- PBM binding z-score [3]: 1.07
- PBM binding z-score [4]: 1.55
- PBM binding z-score [5]: 0.578
- PBM binding z-score [6]: 0.482
- PBM binding z-score [7]: 0.62
- PBM binding z-score [8]: 1.92

Sequence: TCTCGGAGGACACGAAAGGTTAGAGCTCGACATC
- PBM binding z-score [1]: 2.16
- PBM binding z-score [2]: 1.94
- PBM binding z-score [3]: 2.3
- PBM binding z-score [4]: 0.867
- PBM binding z-score [5]: 1.4
- PBM binding z-score [6]: 2.41
- PBM binding z-score [7]: 0.435
- PBM binding z-score [8]: 0.0953

Sequence: CAAACTAGGTCACCCGAAGGTCAAAGTCCGCATG
- PBM binding z-score [1]: 5.43
- PBM binding z-score [2]: 7.91
- PBM binding z-score [3]: 6.9
- PBM binding z-score [4]: 2.35
- PBM binding z-score [5]: 6.29
- PBM binding z-score [6]: 4.45
- PBM binding z-score [7]: 3.04
- PBM binding z-score [8]: 4.18
